{"source": "PubChem BioAssay (EPA / NIEHS)", "note": "Calls of active or inactive are those of the source. The calls were made as follows: active = hit-call score of the fitted dose curve at least 0.9, where 1 is the maximum; inconclusive = response in the unintended direction; inactive = score below 0.9."}
{"target": "Estrogen receptor (Homo sapiens) (UniProt P03372)", "sequence (P03372 whole entry, looked up)": "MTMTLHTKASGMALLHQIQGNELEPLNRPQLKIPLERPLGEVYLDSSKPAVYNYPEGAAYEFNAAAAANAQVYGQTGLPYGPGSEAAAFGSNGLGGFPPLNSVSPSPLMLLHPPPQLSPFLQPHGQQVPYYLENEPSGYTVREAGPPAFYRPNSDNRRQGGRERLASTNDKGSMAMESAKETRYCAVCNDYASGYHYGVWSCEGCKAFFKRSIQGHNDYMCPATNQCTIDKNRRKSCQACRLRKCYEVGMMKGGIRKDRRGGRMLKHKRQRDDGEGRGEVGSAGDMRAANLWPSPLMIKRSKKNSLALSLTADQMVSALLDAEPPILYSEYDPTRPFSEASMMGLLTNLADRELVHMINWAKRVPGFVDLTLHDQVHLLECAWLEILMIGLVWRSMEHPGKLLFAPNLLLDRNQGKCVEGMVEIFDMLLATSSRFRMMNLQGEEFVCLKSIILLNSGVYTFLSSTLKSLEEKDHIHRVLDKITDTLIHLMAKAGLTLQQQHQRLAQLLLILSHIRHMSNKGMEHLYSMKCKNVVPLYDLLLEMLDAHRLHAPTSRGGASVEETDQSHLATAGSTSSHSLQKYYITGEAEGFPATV", "experiment": "OT_ER_ERaERa_1440: Odyssey Thera (OT) 24-hour HEK293T Protein-Complementation Assay for Estrogen Receptor-alpha/-alpha Homodimer (AID 2283349);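 also: hits raise fluorescence above DMSO for agonists and antagonists alike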", "experimental": "OT_ER_ERaERa_1440 is a cell-based assay that uses HEK293T, a human kidney cell line, with measurements taken at 24 hours after chemical dosing in a 384-well plate.OT_ER_ERaERa_1440 is one of one assay component(s) measured or calculated from the OT_ER_ERaERa_1440 assay. It is designed to make measurements of protein fragment complementation, a form of binding reporter, as detected with fluorescence intensity signals by Protein-fragment Complementation technology.Data from the assay component OT_ER_ERaERa_1440 was analyzed into 1 assay endpoint. This assay endpoint, OT_ER_ERaERa_1440, was analyzed in the positive analysis fitting direction relative to DMSO as the negative control and baseline of activity. Using a type of binding reporter, measures of receptor for gain-of-signal activity can be used to understand the binding at the pathway-level as they relate to the gene ESR1. Furthermore, this assay endpoint can be referred to as a primary readout, because the performed assay has only produced 1 assay endpoint. To generalize the intended target to other relatable targets, this assay endpoint is annotated to the nuclear receptor intended target family, where the subfamily is steroidal.\nProtein-fragment complementation assay, or PCA, is a method for the identification and quantification of protein-protein interactions. In the PCA, the proteins of interest (\"bait\" and \"prey\") are each covalently linked to fragments of a third protein (e.g. DHFR, which acts as a \"reporter\"). Interaction between the bait and the prey proteins brings the fragments of the reporter protein in close proximity to allow them to form a functional reporter protein whose activity can be measured. The OT ER alpha / ER alpha assay is a homodimer PCA of the ligand binding domain (amino acids 310-547) of human ER alpha stably expressed in HEK293T cells. […] Fluorescent signal in the basal state of the assay is very low and is primarily punctuate and cytoplasmic. Modulation of this assay is quantified as an increase in mean fluorescence intensity in the nucleus (for agonists) or in the nucleus and cytoplasm (antagonists) relative to vehicle controls, and can be quantified on a high content imaging device or a laser scanning cytometer. The latter instrument is favored for this assay because of the rapid mode of data acquisition, the ability to acquire data from the entire cell population in a well (as opposed to a fraction of the well on the high content devices) and the larger dynamic range typically achieved with this instrument. To assess sensitivity of the ER alpha/ER alpha LBD assay to ligand, cells were treated with the ER agonist 17 beta-estradiol (E2) in 10-point concentration- response format for 24 hours and monitored response on a laser scanning plate cytometer (Acumen eX3; TTP Lab Tech)."}
{"smiles": "COP(=O)(OC)OC(Br)C(Cl)(Cl)Br", "note": "(stereo unspecified)", "outcome": "inactive"}
{"smiles": "Cc1cc(C2CC2)nc(Nc2ccccc2)n1", "outcome": "inactive"}
{"smiles": "CCc1cccc(CC)c1N(COC)C(=O)CCl", "outcome": "inactive"}
{"smiles": "CNC(=O)Oc1cccc2c1OC(C)(C)O2", "outcome": "inactive"}
{"smiles": "CNC(=O)ON=C(SC)C(=O)N(C)C", "outcome": "inactive"}
{"smiles": "Nc1c(Cl)cc([N+](=O)[O-])cc1Cl", "outcome": "inactive"}
{"smiles": "CC[C@H](C)[C@H]1O[C@]2(C=C[C@@H]1C)C[C@@H]1C[C@@H](C/C=C(\\C)[C@@H](O[C@H]3C[C@H](OC)[C@@H](O[C@H]4C[C@H](OC)[C@@H](NC)[C@H](C)O4)[C@H](C)O3)[C@@H](C)/C=C/C=C3\\CO[C@@H]4[C@H](O)C(C)=C[C@@H](C(=O)O1)[C@]34O)O2", "outcome": "inactive"}
{"smiles": "COP(=O)(OC)SCn1c(=O)oc2cc(Cl)cnc21", "outcome": "inactive"}
{"smiles": "CSc1nc(NC(C)C)nc(NC(C)C)n1", "outcome": "inactive"}
{"smiles": "O=[N+]([O-])c1cc(C(F)(F)F)c(Cl)c([N+](=O)[O-])c1Nc1ncc(C(F)(F)F)cc1Cl", "outcome": "inactive"}
{"smiles": "CCCCOC(=O)[C@@H](C)Oc1ccc(Oc2ccc(C#N)cc2F)cc1", "outcome": "inactive"}
